PubChem BioAssay (NCI)
The panel holds about 83,000 compounds, 20% with a hit somewhere; the sample as a whole holds those more often.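 Percent growth is the endpoint: 0 to 100 indicates growth inhibition (40 means 60% inhibition), 0 means no net growth, and negative values indicate cell death.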 Unmarked numbers belong to inactive results. Activity calls are given as the source filed them.

The compounds below were run on NCI-H322M lung (assay: NCI-60 one-dose screen, 48 h (100 = growth as untreated, 0 = no growth, -100 = all killed)). Details: 10 µM unless noted.
Protocol: Growth inhibition of the NCI-H322M human Non-Small Cell Lung tumor cell line is measured as a screen for anti-cancer activity. Cells are grown in 96 well plates and exposed to the test compound for 48 hours. Compounds are tested at a single concentration, which is 10^-5 M for most compounds. The reported endpoint is percent growth (GI% or GIPRCNT), where numbers from 0 - 100% represent growth inhibition, and numbers from -100% - 0 represent cell death. For example, a value of 40 represents 60% growth inhibition. A value of 0 means no net growth occurred over the course of the experiment. A value of -40 indicates 40% of cells at the beginning of the experiment died by the end of the experiment. A value of -100 means all cells are dead at the end of the experiment.
NCI-60 Human Tumor Cell Lines Screen was performed using the standard one-dose NCI protocol, which is described in more detail at https://dtp.cancer.gov/discovery_development/nci-60/default.htm.
Compounds with GIPRCNT values below 10 were considered active. Activity score was based on GIPRCNT using the following formula: […]
Score is 0 for GIPRCNT values of 100 or above, 50 for GIPRCNT values of 0, and 100 for GIPRCNT values of -100.
For `CN1CCN(c2nc(-c3cnc4ccccc4n3)cc3ccccc23)CC1`, the growth was 96.7%. For `CC(C)(C)n1nnnc1C(Nc1nccs1)c1cc2cccc3ccc4cccc1c4c32` (stereo not given), the growth was 95.5%. `C#C[C@]1(O)CC[C@H]2[C@@H]3CC=C4c5sc(C6CC6)nc5CC[C@]4(C)[C@H]3CC[C@@]21C` was tested, and the growth was 84.1%. In the case of `C#Cc1ccc(NC(=O)c2ccc(/C=C/C(=O)c3nccn3C)cc2)c(F)c1`, the growth is reported as 19.8%. In the case of `Oc1ccc(CSc2nnc(-c3ccc(Br)cc3)o2)c2cccnc12`, the growth is reported as 35.7%. With `CS(=O)(=O)c1nccc(-c2c(-c3ccc(F)c(OCCc4ccc(F)cc4)c3)nc3sccn23)n1` the growth was -89.1% (active). In the case of `CCOP(=O)(OCC)OC[C@]12CCC(C)(C)C[C@H]1C1=CC[C@@H]3[C@@]4(C)C/C(=C\c5cccnc5)[C@H](OP(=O)(OCC)OCC)C(C)(C)[C@@H]4CC[C@@]3(C)[C@]1(C)CC2`, the growth is reported as 61.1%. Compound `C=CCn1c(SCC(=O)Nc2cccc(C(=O)/C=C/c3ccccc3)c2)nc2ccccc2c1=O` has a growth of 91.5%. With `Clc1ccccc1/C=C/c1nn2c(-c3ccncc3)nnc2s1` the growth was 100%. Work on `COc1cccc(/C=C/C(=O)c2ccc(NC(=O)COc3cccc4cccnc34)cc2)c1` yielded a growth of 95.5%. `Cn1c2ccc(Br)cc2c2c3c(c4c5cc(F)ccc5oc4c21)C(=O)N(O)C3=O` was tested, and the growth was 103%. In the case of `CCCCCCNC(=O)Oc1ccc(/C(=C(\C)c2ccc(OC)cc2)c2ccc(OCCN(C)C)cc2)cc1`, the growth is reported as 89%. For `CN1CCN(Cc2ccc(NC(=O)c3cncc(C#Cc4cnc5ccc(O[C@H]6CCOC6)nn45)c3)cc2C(F)(F)F)CC1`, the growth was -36.4% (active). Work on `O=S(=O)(Nc1cc(Cl)c(F)c(Cl)c1)c1ccc(-c2cnc(C3CC3)o2)cc1` yielded a growth of 49.9%. `COc1ccc(CCN2C(=O)/C(=C/c3nc(CO)cs3)SC2=S)cc1` showed a growth of 95.7%. `CS(=O)(=O)c1nccc(-c2c(-c3ccc(F)c(OCc4ccc(F)cc4)c3)nc3sccn23)n1` was tested, and the growth was -78.2% (active). Compound `Nc1nc(N)c2c(n1)NC(c1ccc(Cl)cc1)CC(c1ccc(Nc3nc(NCCO)nc(Nc4ccc(Cl)cc4)n3)cc1)=N2` (stereo not given) has a growth of 55.6%. Work on `C#CCOc1ccc(/C=N/Nc2nc(-c3cc4cc(Br)cc(Br)c4oc3=O)cs2)cc1` yielded a growth of 103%. Compound `COCCC[C@H]1O[C@@](O)([C@H](C)[C@@H]2CC(OC)C(O)/C=C(C)/C=C(C)/C=C(\C)C(OC3O[C@@H](C)[C@H](O)C(O)[C@@H]3O)C(C)/C=C(C)/C=C(OC)/C=C(\C)C(=O)O2)C(OC)C(O)[C@]1(C)O[C@H]1C[C@@H](O)[C@H](O[C@H]2C[C@](C)(O)[C@H](O)C(C)O2)C(C)O1` (stereo not given in full) has a growth of 97.4%. `CSc1nccc(-c2c(-c3ccc(F)c(OCc4ccc(F)cc4)c3)nc3sccn23)n1` showed a growth of 91.3%. `COc1ccc(-c2nc3cc(Cl)c(Cl)cc3n2CC(=O)N=Nc2c(O)[nH]c3ccc(Cl)cc23)cc1` gave a growth of 46.1%. In the case of `CC(C)=CCC[C@](C)(O)[C@H]1CC[C@]2(C)[C@@H]1CC[C@@H]1[C@@]3(C)CCC(NC(=O)c4ccccc4C(=O)O)C(C)(C)[C@@H]3CC[C@]12C` (stereo not given in full), the growth is reported as 104%. Compound `COc1cc(/C=C/C(=O)c2ccc(NC(=O)COc3cccc4cccnc34)cc2)cc(OC)c1OC` has a growth of 90.4%. Work on `COc1ccc(-c2nc(SCCC(C)C)nc(N/N=C\c3ccc(O)cc3)c2C#N)cc1` yielded a growth of 82.7%. With `CCN(CC)CCN1C(=O)c2c(c3c4cc(Br)ccc4[nH]c3c3ccc4ccccc4c23)C1=O` the growth was -92.3% (active). In the case of `O=C(/C=C/c1cn(-c2ccccc2)nc1-c1ccc(Cl)cc1)c1cc2ccccc2oc1=O`, the growth is reported as 77.7%. For `O=C1c2c(c3c4cc(O)ccc4oc3c3[nH]c4ccccc4c23)C(=O)N1O`, the growth was 2.25% (active). `O=C1Nc2cc(OC(F)(F)F)ccc2Oc2ccc(-c3ccnc(N4CC[C@H](O)C4)c3)cc21` showed a growth of 55.1%. With `O=S(=O)(Nc1ccc(-n2cnc3cc(-c4ccc(O)cc4)ccc32)cc1)C1CC1` the growth was 90.9%. `O=S(=O)(Nc1cc(Cl)cc(Cl)c1)c1ccc(-c2cnc(C3CC3)o2)cc1` gave a growth of 49.9%. In the case of `CCOC(=O)c1nn(-c2ccc(C)cc2)c(=O)c2c(N)c(C#N)c(-c3ccc(OC)cc3)cc12`, the growth is reported as 97.4%. `N#C/C(=C\c1ccc(Cl)cc1Cl)C(N)=O` showed a growth of 100%. For `COc1ccc(NC(=O)[C@H](C)NC(=O)OC(C)(C)C)cc1C(=O)Nc1cccc(-c2cc(=O)c3c(OC)c(OC)c(OC)cc3o2)c1`, the growth was -0.408% (active). In the case of `CCC(=O)Nc1ccc(-c2nc(-c3cccc(O)c3)c(-c3ccnc(Br)c3)[nH]2)cc1`, the growth is reported as 73.9%. In the case of `COc1ccc(/C=N/Nc2nc(Nc3ccccc3)nc(Nc3ccc(S(N)(=O)=O)cc3)n2)cc1`, the growth is reported as 84.6%. With `COc1ccc([C@H]2[C@H](O)C(=O)N2c2cc(OC)c(OC)c(OC)c2)cc1Cl` the growth was 49.1%. `O=C(CSc1nnc(-c2cccs2)n1-c1ccccc1)Nc1ccc(F)cc1` gave a growth of 97%. Work on `C=CCn1c(SCC(=O)Nc2cccc(C(=O)/C=C/c3cccc([N+](=O)[O-])c3)c2)nc2ccccc2c1=O` yielded a growth of 95.4%. With `ClC(Cl)c1nc(-c2cccs2)n2nc(-c3ccccc3)cc2n1` the growth was -28.8% (active). `CC(C)Sc1nc(NC2CC2)c(C#N)c(-c2ccccc2)n1` was tested, and the growth was 67.6%.
